From ChEMBL document CHEMBL3988442, “University of Dundee, Small-Polar-MMV Screening Library” (2021)
About 13,000 (27%) of roughly 48,000 compounds showed an effect of 50% or more. This is one part of the list.

Test system: Wolbachia pipientis
Assay: Anti-Wolbachia Cell-Based Screen
Format: functional
Parameters: scale not given: in the data most compounds retested in dose-response had high values
Details: 5 µM

SMILES	Percent Effect [%]
Cc1nccn1[C@@H]1CC[C@@H](NC(=O)CCCn2cccn2)[C@H]1O	100.2
Cc1cc(CN(C)Cc2ccccc2N2CCCCC2)n[nH]1	185.5
O=C(C1CC(=O)N(C2CCCC2)C1)N1CCN(CCn2cccc2)CC1 (stereo unspecified)	-10.58
Cc1cnn(CCC(=O)N2CCCN(c3ncccc3C#N)CC2)c1	7.127
Cc1ncc(Cl)c(C(=O)N2CC(=O)N(C)c3ccccc32)n1	-4.054
CC(C)NC(=O)[C@@H]1CC[C@@H]2[C@@H](CCN2Cc2cn(C)c3ccccc23)O1.O=C(O)C(F)(F)F	-4.98
Cc1ccc(C(=O)NS(=O)(=O)c2cccc3cnccc23)c(=O)[nH]1	-6.684
Cc1ncsc1C(=O)NCC1SCCc2ccccc21 (stereo unspecified)	15.22
Cc1ccc(-c2csc(N)c2C#N)cc1	-4.785
COc1cccc(S(=O)(=O)N2CCN(C)[C@@H]3CS(=O)(=O)C[C@@H]32)c1	0.7716
CN(C)Cc1nn(C)c2c1CN(C(=O)c1cccc(C#N)c1)C2	110.3
c1cnn(CC2CN(c3ncnc4c3CCC4)CCO2)c1 (stereo unspecified)	-17.69
Cc1ncc(CN(C)CC(O)c2ccc(Br)cc2)s1 (stereo unspecified)	5.745
COc1cccc(CN(C)CCCn2cnc3c(N)ncnc32)c1	85.72
COCC(NC(=O)c1ccoc1)c1ccc(C)o1 (stereo unspecified)	-2.661
c1cnc2c(CN3CCCCC3c3ccncn3)cnn2c1 (stereo unspecified)	72.9
Cc1nnc2n1CCN(C(=O)CN1C(=O)C(C)Oc3ccccc31)C2 (stereo unspecified)	3.234
OCC1CCCCN1Cc1cc(O)c2cccc(F)c2n1 (stereo unspecified)	-10.07
CCOc1nc2cnccc2n(CC(=O)NCCc2ccccc2)c1=O	107.7
Cc1cc(CN(C)C(=O)NC2CCCC2)no1	-3.677
COC(=O)N1CCc2ccccc2C1C(=O)NCc1nc(C)no1 (stereo unspecified)	2.573
Cc1cnn(CC2CCCN2C(=O)c2csc(C(C)C)n2)c1 (stereo unspecified)	113.9
Cc1ccc(-c2ccnc(N3CCC4(CC3)CNC(=O)O4)n2)c(C)n1	5.789
CC(NC(=O)c1cccc[n+]1[O-])c1ccc2c(c1)CCC(=O)N2 (stereo unspecified)	-1.39

SMILES	Percent Effect [%]
CC(C)Cn1cc(NC(=O)c2cccc(N(C)C)c2)cn1	-6.196
Cc1nn(C)c(N(C)C)c1CNCCC(=O)NC1CCCCC1	122.8
CCc1[nH]c2c(CNC(=O)[C@@H]3CCCN3C)cc(C)cc2c1C	16.75
CNC(=O)c1c(C)cccc1NCc1nnc(C2CC2)o1	-4.757
O=c1c2ccc(C(F)(F)F)cc2ncn1CCCN1CCCCC1CO (stereo unspecified)	127.8
Cn1nc(C(=O)N2CCCC(n3cncn3)C2)ccc1=O (stereo unspecified)	-5.25
COCCN(Cc1ccccc1)C(=O)c1csc(-c2nnc[nH]2)n1	98.7
CCc1ccc2c(C3CN(S(C)(=O)=O)C3)ncn2c1	15.67
Cc1nc(C)n(CC2CCCN2Cc2cn(-c3ccccc3)nn2)n1 (stereo unspecified)	-1.626
Cc1ccc(N2CCC(C(O)c3cccs3)CC2)nn1 (stereo unspecified)	12.98
COCCn1cc(NC(=O)NC(C)c2ccc(Cl)s2)cn1 (stereo unspecified)	1.705
CNC(=O)CCc1cc(C)nc(C2CCN(c3cnccn3)CC2)c1	163
Cn1cc(C(=O)Nc2ccc3c(c2)CN(C(=O)C2CC2)CC3)nn1	116.9
CCSc1cc(C(=O)N(CC(F)F)C(C)C)ccn1	-6.776
N#CCCn1nc(C(F)(F)F)c2c1CCCC2	118.8
Oc1nc(C2CCN(Cc3ccccn3)CC2)cc2ccccc12	103.3
Cc1cc(C(=O)N2CCCC(n3cccn3)C2)c(C)n1C1CC1 (stereo unspecified)	121.6
Cc1cc(C)c(CNC(=O)NCC2CCCO2)c(=O)[nH]1 (stereo unspecified)	-10.27
Cc1nccn1CCN(C)C(=O)c1cn(CC2CCCCC2)nn1	121.2
COc1ccc2c(c1)c(-c1nc(C)ncc1CN)cn2C	104.6
COC(=O)c1cccc(NC(=O)CCn2nc(-c3cccs3)oc2=O)c1	-4.824
O=C(Nc1nccs1)NC1CCOc2ccccc21 (stereo unspecified)	5.946
COCCN1CCc2ccc(=O)n(Cc3csc(C)n3)c2CC1.O=C(O)C(F)(F)F.O=C(O)C(F)(F)F	-8.44
CS(=O)(=O)N1CCC2(COCc3cnc(-c4ccccc4)nc32)C1 (stereo unspecified)	3.211

SMILES	Percent Effect [%]
CCN(CCn1cccn1)Cc1nc(-c2cc(F)ccc2F)oc1C	-20.47
Cc1ccccc1N1CCN(C(=O)CC(C)C)CC1	-38.06
CCc1nnc2n1CCN(C(=O)c1ccc3[nH]cnc3c1)C2	-15.67
Cc1noc([C@H]2C[C@@H]3CCN(CC4CC4)C[C@H]3O2)n1.O=C(O)C(F)(F)F	1.445
O=C(CN1CCc2ccccc21)NCc1ccc(Cl)cc1	-3.042
CS(=O)(=O)N1CCCCC12CCN(C(=O)c1ccccc1)C2 (stereo unspecified)	-1.645
CC(C)(C)c1nnc(CSc2ccccn2)o1	4.822
CCc1ncc2c(n1)CN(CC1CCCCO1)CC2 (stereo unspecified)	-28.59
Cc1noc([C@@H]2C[C@H]3OCC[C@H]3N(Cc3ccoc3)C2)n1	14.51
COc1ccc(-c2cn(CCn3c(C)cc(C)nc3=O)nn2)cn1	13.66
COCc1nn(Cc2ccc(Br)s2)c(=O)o1	93.51
Cc1nc(CN2C[C@@H]3CCCO[C@@H]3[C@H](N(C)C(C)C)C2)cs1.O=C(O)C(F)(F)F.O=C(O)C(F)(F)F	-4.847
O=C(Nc1ccnn1C1CCCC1)c1ccc(NC2CC2)nc1	-4.734
CC(C)(C)c1nnc2n1C(C(=O)N1CCOCC1)CC2 (stereo unspecified)	111.9
Cc1nc2c(c(N3CCCOCC3)n1)CCN(C(=O)N1CCCC1)CC2	0.8074
O=C(c1cn(CC(=O)N2CCc3[nH]cnc3C2)c2ccccc12)C1CC1	1.32
O=C(COc1cccc(F)c1)N1CCCCC1c1ccn2ccnc2n1 (stereo unspecified)	137.7
O=C(COc1cccnc1)NCc1nncn1C1CCCCC1	-1.054
CC(C)c1ncncc1C(=O)NCCN1CCCS1(=O)=O	-1.199
CC(C)c1n[nH]c(C2CN(C(=O)c3cc(C4CC4)on3)CCO2)n1 (stereo unspecified)	113.9
c1cnc(N2C[C@H](OCC3CCOCC3)[C@H]3COC[C@H]32)nc1	-13.81
CN(C(=O)COC1CCCC1)C1CCN(CC2CCOC2)CC1 (stereo unspecified)	-27.33
CCCN1C[C@H]2CC[C@@H]1CN(Cc1cccc(-n3cccn3)c1)C2	-7.313
CN(CC(F)(F)F)C(=O)CNC(=O)N1CCCC(N(C)C)C1 (stereo unspecified)	95.13

SMILES	Percent Effect [%]
Cc1cnc(N2CC3(CCN(C(=O)c4cccnc4)C3)C2)nc1.O=C(O)C(F)(F)F	-3.598
CC(C)N1CCCC(N2CCOC3(CCCC3)C2)C1=O (stereo unspecified)	-1.206
O=C(NCc1c(F)cccc1F)C1CN(C(=O)c2cnccn2)C1	-2.814
CCN1CCC2(CCC1=O)CN(c1cnc3ccccc3n1)CCN2C (stereo unspecified)	10.67
CC(C)CN1CCN(Cc2nc3c(s2)CCCC3)[C@H]2CS(=O)(=O)C[C@H]21	-7.173
CO[C@H]1CN(C(C)C)C[C@@H]1NC(=O)c1cc(-c2ccccc2F)n[nH]1	-41.59
CN(Cc1cccnc1)Cc1cncc2c1CCN(Cc1ccoc1)C2.Cl.Cl.Cl	98.31
Cc1ccccc1C(=O)NC[C@@H]1CCN(C(=O)C2(O)CCCC2)C[C@H]1O	-6.733
CCN(CC)Cc1nc2c(o1)CN(S(=O)(=O)c1cccs1)C2.O=C(O)C(F)(F)F	103.4
CCC1CN(CC(=O)NCCC#N)CCO1 (stereo unspecified)	-6.003
CC(C)(C)CCCC(=O)NS(=O)(=O)CC1CC1	-9.167
CCN1CC2(CCN(CC3CCCO3)CC2)OC1=O (stereo unspecified)	-23.86
CC(C)N(Cc1ccccc1)Cc1csc(-c2ncccn2)n1	-35.25
CCC(C)(CC(=O)OC)NCc1nc(C)no1 (stereo unspecified)	-15.67
CCn1cc(CN2CCC(CN3CCCCC3)CC2)cc1C#N	-0.8018
Cc1ccc(C(CNCc2c[nH]nc2C)N(C)C)cc1.Cl (stereo unspecified)	-30.61
COC(=O)c1ccc(CNC(C)(C)c2ccccc2OC)o1	5.551
CC1CCN(C(=O)c2ccn(COc3ccc(F)cc3)n2)CC1	3.69
COc1cc2c(cc1OC)S(=O)(=O)N(Cc1ccc(C)cc1)C2=O	-15.41
FC(F)(F)C1CCc2nnc(CNCc3ccsc3)n2C1 (stereo unspecified)	11.3
Cc1cc(Br)c(O)c(C(=O)N2CCC(CN3CCCCCC3)CC2)c1	20
CCCC1CCN(C(=O)c2coc(COc3ccc(OC)cc3)n2)C1 (stereo unspecified)	13.18
CN(CCCOc1ccccc1)C(=O)CN1CCc2cncnc2C1	0.7453
CCC1=N[C@@]2(CC[C@@H]3CN(S(=O)(=O)CC)C[C@@H]32)C(=O)N1CC	5.096
